According to paper PMC7862700, “An all-to-all approach to the identification of sequence-specific readers for epigenetic DNA modifications on cytosine”:

Target: CRX (Homo sapiens, UniProt O43186 1-299)
Assay: DAPPL (digital affinity profiling via proximity ligation, sequencing); 10 mM Tris-HCl pH 7.5, 50 mM NaCl, 1 mM DTT, 4% glycerol, room temperature, 30 min; GST-TFs on glutathione beads, 16-mer random dsDNA library, 0.1% formaldehyde crosslink after washing; high values mean tight binding
Conditions: protein: recombinant; tags: N-terminal GST; dsDNA, one strand shown
Summary of the method: (§1)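 GST fusions of human transcription factors were expressed in yeast and captured with glutathione beads. Once given DNA barcodes and pooled alongside a tag-only sample, they were incubated for 30 min at room temperature with 200 nmole of a random double-stranded 16-mer DNA library in Tris/NaCl/DTT/glycerol buffer, then washed, crosslinked (0.1% formaldehyde), proximity-ligated, PCR-amplified and sequenced on an Illumina NextSeq500. The binding signal of each hexamer is its read frequency for a factor divided by its frequency for the tag-only sample.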

Chain of CRX (O43186 whole entry): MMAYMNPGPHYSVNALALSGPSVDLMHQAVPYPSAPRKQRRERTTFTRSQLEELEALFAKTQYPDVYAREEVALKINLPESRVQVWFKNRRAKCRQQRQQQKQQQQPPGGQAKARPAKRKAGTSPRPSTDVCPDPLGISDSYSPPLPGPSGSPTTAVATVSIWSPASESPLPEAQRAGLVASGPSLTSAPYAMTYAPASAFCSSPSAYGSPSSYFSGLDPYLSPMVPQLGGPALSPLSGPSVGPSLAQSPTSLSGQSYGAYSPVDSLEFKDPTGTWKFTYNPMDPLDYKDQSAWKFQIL

Sequence | binding signal
TACCGC | 1.03 fold enrichment (6-mer frequency, TF over GST control)
TGCATA | 1.01 fold enrichment (6-mer frequency, TF over GST control)
AAGTCA | 1.03 fold enrichment (6-mer frequency, TF over GST control)
CGCTCA | 1.2 fold enrichment (6-mer frequency, TF over GST control)
TCACCC | 1.02 fold enrichment (6-mer frequency, TF over GST control)
CTCAGT | 1.08 fold enrichment (6-mer frequency, TF over GST control)
CCTCGG | 1.02 fold enrichment (6-mer frequency, TF over GST control)
TGATGT | 1.05 fold enrichment (6-mer frequency, TF over GST control)
TCCGTT | 1.13 fold enrichment (6-mer frequency, TF over GST control)
CGGTTT | 1.05 fold enrichment (6-mer frequency, TF over GST control)
CTACGT | 1.01 fold enrichment (6-mer frequency, TF over GST control)
TCACAT | 1.09 fold enrichment (6-mer frequency, TF over GST control)
TCAATG | 1.02 fold enrichment (6-mer frequency, TF over GST control)
ACCACT | 1.04 fold enrichment (6-mer frequency, TF over GST control)
TTGTTG | 1.09 fold enrichment (6-mer frequency, TF over GST control)
GGCATT | 1.29 fold enrichment (6-mer frequency, TF over GST control)
CCTAGA | 1.22 fold enrichment (6-mer frequency, TF over GST control)
ACCTTG | 1.03 fold enrichment (6-mer frequency, TF over GST control)
AACGGC | 1.11 fold enrichment (6-mer frequency, TF over GST control)
TCATGC | 1.03 fold enrichment (6-mer frequency, TF over GST control)

Sequence | binding signal
AAACGG | 1.01 fold enrichment (6-mer frequency, TF over GST control)
CCTGTA | 1.04 fold enrichment (6-mer frequency, TF over GST control)
TACAGG | 1.08 fold enrichment (6-mer frequency, TF over GST control)
ACCGCC | 1.01 fold enrichment (6-mer frequency, TF over GST control)
ATCACA | 1.16 fold enrichment (6-mer frequency, TF over GST control)
CCTACC | 1.07 fold enrichment (6-mer frequency, TF over GST control)
TGCTGA | 1.04 fold enrichment (6-mer frequency, TF over GST control)
TGCAAT | 1.03 fold enrichment (6-mer frequency, TF over GST control)
TGTATA | 1.03 fold enrichment (6-mer frequency, TF over GST control)
GGCTTA | 3.34 fold enrichment (6-mer frequency, TF over GST control)
AAAGGG | 1.08 fold enrichment (6-mer frequency, TF over GST control)
GCCTCC | 1.03 fold enrichment (6-mer frequency, TF over GST control)
GATATC | 1.02 fold enrichment (6-mer frequency, TF over GST control)
TACCCA | 1.08 fold enrichment (6-mer frequency, TF over GST control)
CTGACC | 1.01 fold enrichment (6-mer frequency, TF over GST control)
CCATCA | 1.04 fold enrichment (6-mer frequency, TF over GST control)
TACGTC | 1 fold enrichment (6-mer frequency, TF over GST control)
ATACGT | 1.01 fold enrichment (6-mer frequency, TF over GST control)
GGATAT | 1.09 fold enrichment (6-mer frequency, TF over GST control)
GGTCTA | 1.01 fold enrichment (6-mer frequency, TF over GST control)

Target: ETV1 (Homo sapiens, UniProt P50549 1-477)
Sequence (P50549 whole entry): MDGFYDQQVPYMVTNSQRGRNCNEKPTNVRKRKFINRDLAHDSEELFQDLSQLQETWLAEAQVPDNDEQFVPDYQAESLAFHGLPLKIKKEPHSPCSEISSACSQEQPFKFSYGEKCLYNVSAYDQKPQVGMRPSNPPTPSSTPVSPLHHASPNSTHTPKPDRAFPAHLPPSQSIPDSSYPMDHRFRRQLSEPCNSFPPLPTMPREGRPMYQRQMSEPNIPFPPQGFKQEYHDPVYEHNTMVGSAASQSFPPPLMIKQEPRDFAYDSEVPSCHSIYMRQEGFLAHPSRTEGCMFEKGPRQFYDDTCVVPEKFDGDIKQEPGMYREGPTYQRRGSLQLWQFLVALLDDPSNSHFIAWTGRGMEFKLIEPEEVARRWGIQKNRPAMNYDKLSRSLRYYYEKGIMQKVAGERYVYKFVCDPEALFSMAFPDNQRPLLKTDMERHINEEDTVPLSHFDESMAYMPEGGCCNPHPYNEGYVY
Assay: as above
Conditions: protein: recombinant; tags: N-terminal GST; dsDNA, one strand shown
Summary of the method: as §1

Sequence | binding signal
TACCGC | 1.06 fold enrichment (6-mer frequency, TF over GST control)
TGCATA | 1.07 fold enrichment (6-mer frequency, TF over GST control)
AAGTCA | 1.3 fold enrichment (6-mer frequency, TF over GST control)
CGCTCA | 1.13 fold enrichment (6-mer frequency, TF over GST control)
TCACCC | 1.18 fold enrichment (6-mer frequency, TF over GST control)
CTCAGT | 1.12 fold enrichment (6-mer frequency, TF over GST control)
CCTCGG | 1.28 fold enrichment (6-mer frequency, TF over GST control)
TGATGT | 1.26 fold enrichment (6-mer frequency, TF over GST control)
TCCGTT | 1.36 fold enrichment (6-mer frequency, TF over GST control)
CGGTTT | 1.32 fold enrichment (6-mer frequency, TF over GST control)
CTACGT | 1.3 fold enrichment (6-mer frequency, TF over GST control)
TCACAT | 1.21 fold enrichment (6-mer frequency, TF over GST control)
TCAATG | 1.15 fold enrichment (6-mer frequency, TF over GST control)
ACCACT | 1.2 fold enrichment (6-mer frequency, TF over GST control)
TTGTTG | 1.21 fold enrichment (6-mer frequency, TF over GST control)
GGCATT | 1.1 fold enrichment (6-mer frequency, TF over GST control)
ACCTTG | 1.21 fold enrichment (6-mer frequency, TF over GST control)
AACGGC | 1.17 fold enrichment (6-mer frequency, TF over GST control)
TCATGC | 1.17 fold enrichment (6-mer frequency, TF over GST control)
AAACGG | 1.27 fold enrichment (6-mer frequency, TF over GST control)

Sequence | binding signal
CCTGTA | 1.3 fold enrichment (6-mer frequency, TF over GST control)
TACAGG | 1.15 fold enrichment (6-mer frequency, TF over GST control)
ACCGCC | 1.05 fold enrichment (6-mer frequency, TF over GST control)
ATCACA | 1.04 fold enrichment (6-mer frequency, TF over GST control)
CCTACC | 1.47 fold enrichment (6-mer frequency, TF over GST control)
TGCTGA | 1.12 fold enrichment (6-mer frequency, TF over GST control)
TGCAAT | 1.26 fold enrichment (6-mer frequency, TF over GST control)
TGTATA | 1.16 fold enrichment (6-mer frequency, TF over GST control)
GGCTTA | 1.11 fold enrichment (6-mer frequency, TF over GST control)
AAAGGG | 1.26 fold enrichment (6-mer frequency, TF over GST control)
GCCTCC | 1.25 fold enrichment (6-mer frequency, TF over GST control)
GATATC | 1.51 fold enrichment (6-mer frequency, TF over GST control)
TACCCA | 1.03 fold enrichment (6-mer frequency, TF over GST control)
CTGACC | 1.43 fold enrichment (6-mer frequency, TF over GST control)
CCATCA | 1.13 fold enrichment (6-mer frequency, TF over GST control)
TACGTC | 1.24 fold enrichment (6-mer frequency, TF over GST control)
ATACGT | 1.13 fold enrichment (6-mer frequency, TF over GST control)
GGATAT | 1.62 fold enrichment (6-mer frequency, TF over GST control)
GGTCTA | 1.05 fold enrichment (6-mer frequency, TF over GST control)
